Data on 32 molecules can be found in PubChem BioAssay AID2508 (National Center for Advancing Translational Sciences (NCATS), 2010).

Records with an inconclusive call do not appear. Activity calls are given as the source filed them. Calls come from the whole dose curve; as a rule, active = well fitted inhibition curve with a large enough effect; inconclusive = small, poorly fitted or top-dose-only effect, or effect the other way; inactive = no such curve, though single readings can be large or run the other way.

This assay is described as follows: Confirmatory Assay for General miRNAs Modulators and/or Inhibitors/Activators of miR-21. The following applies: HeLa miR-21 FLuc reporter, luminescence, 48 h; series mostly up to 38.3 µM; activity change, negative = inhibition: at the top concentration. An excerpt: MLSCN Grant: 1 R21 NS059478-01 Assay Provider: Qihong Huang, The Wistar Institute NCGC Assay Overview: MicroRNAs (miRNAs) are endogenously encoded small (~20-25 nucleotides), nonprotein-coding RNAs that are involved in post-transcriptional repression of target messenger RNAs (mRNAs) (Le and Hannon, 2004). Estimated to be involved in the regulation of 30% of all protein-coding mRNAs (Filipowicz et al., 2008), miRNAs play a significant role in many biological processes including cellular differentiation and tissue development (Ghildiyal and Zamore, 2009).
NCGC Assay Protocol Summary: Reagents: HeLa cells stably expressing firefly luciferase (FLuc) under the control of a CMV promoter (upstream) and a miR-21 binding sequence directly downstream of the gene. These cells endogenously express miR-21. Control compounds used were compound C3 (provided by collaborator), N6-phenyladenosine (MP Biomedicals, 0215379625), and DMSO. Assay Summary: 6uL of HeLa miR-21-FLuc cells in assay buffer (DMEM, Invitrogen #21063-029; 10% FBS, HyClone #SH30071.03) were dispensed at 2000cells/well (3.3 x 10^5 cells/mL) into Greiner solid-white TC-treated 1536-well plates using a Multidrop Combi (Thermo Fisher Scientific). Plates were incubated for one hour at 37 degree Celsius, 95% humidity, 5% CO2. These assay plates were then treated with 23nL of compound or DMSO using a Kalypsys pin tool, which allows for delivery of a 24-point titration of each compound to the assay plate, with a final compound concentration ranging from approximately 40uM to 5pM. Assay plates were then incubated for 48 hours. After incubation, plates were allowed to come to RT for one hour prior to delivery of 3uL of 3X luciferase detection reagent. After a 15 minute incubation to allow for cell lysis, luciferase activity was measured using a ViewLux CCD imager (PerkinElmer), with an average exposure time of 2-12 seconds. Keywords: NIH Roadmap, MLPCN, MLSMR, qHTS, miR-21, microRNA, firefly luciferase, FLuc.
Regarding `COc1ccccc1NC(=O)C/C(C)=N/NC(=O)c1ccccn1`, the “activity change, negative = inhibition” value is -5.3% (inactive).
With `COc1ccccc1C(=O)n1nc(-c2ccco2)nc1NCc1ccc(Cl)cc1`, the Potency is 12.6 µM (active).
Turning to `Cc1ccc(CNc2nc3nc(C)c(Cl)c(C)n3n2)cc1`, the Potency was 4 µM (active).
Take `COc1ccc(-c2nc(SCc3ccccc3)n(S(C)(=O)=O)n2)cc1`: the Potency was 10 µM (active).
Still for that read-out and setting: the same measure for `CC(C)(C)C1CCc2nc(NC(=O)Cc3cn4ccsc4n3)sc2C1` (configuration not stated): 11.3 µM (active); for `N#Cc1cc2cc3c(cc2nc1SCC(=O)N1CCOCC1)OCO3`: 1.13 µM (active); for `COc1ccc(NC(=O)CSc2nc(SC)ns2)c(OC)c1`: 4 µM (active).
The same measure, in the same setting: the same measure for `Nc1c(-c2nc(-c3ccccc3Cl)no2)nnn1-c1ccccc1F`: 0.798 µM (active); for `CCc1cccc(-n2nnc(-c3nsc(NC(=O)c4cccs4)n3)c2C)c1`: 10 µM (active).
In the case of `Cc1cc(C)cc(NC(=O)CSc2nnc(CNC(=O)c3ccco3)o2)c1`, the “activity change, negative = inhibition” value is 1.68% (inactive).
`Cc1c(-c2nsc(NC(=O)c3cccs3)n2)nnn1-c1ccc(Cl)cc1`: the Potency was 14.2 µM (active).
On to `Nc1c(-c2nc(-c3ccncc3)no2)nnn1CC(=O)Nc1ccccc1`, for which the “activity change, negative = inhibition” value was -14.6% (inactive).
As for `COc1cccc(-n2nnc(-c3nc(-c4cccs4)no3)c2N)c1`, the Potency was 0.895 µM (active).
Turning to `O=C(COc1ccccc1F)Nc1ccc(-c2nc3ccccc3s2)cc1`, the Potency is 1.26 µM (active).
Turning to `COc1ccc(OCC(=O)Nc2ccc(-c3nc4cc(C)c(C)cc4o3)cc2)cc1`, the Potency is 0.4 µM (active).
In the case of `CCC(=O)n1nc(-c2cccnc2)nc1NCc1ccc(F)cc1`, the “activity change, negative = inhibition” value was -17% (inactive).
Regarding `CCc1nonc1NC(=O)c1oc2ccccc2c1C`, the Potency was 7.98 µM (active).
Consider `O=C(CSc1nnc(-c2ccccn2)o1)Nc1cccc(Cl)c1`, for which the Potency was 2.52 µM (active).
As for `CCc1ccc(-n2nnc(-c3nc(-c4cccs4)no3)c2N)cc1`, the Potency was 3.18 µM (active).
Still for that read-out and setting: the same measure for `CC(=O)c1cnc2nc(SCc3ccccc3)nn2c1C`: 6.34 µM (active); for `Cc1cccc(-n2nnc(-c3nc(-c4cccs4)no3)c2N)c1`: 0.634 µM (active).
`CC(=O)Nc1nc2c(C)cc(NC(=O)C3CCCCC3)cc2s1`: the Potency was 1.79 µM (active).
Turning to `CC(C)COc1ccc(C(=O)Nc2cc(-c3ccccc3)no2)cc1`, the Potency is 3.56 µM (active).
On to `COc1ccc(NC(=O)CSc2nnc(-c3cccs3)o2)cc1`, for which the Potency is 10 µM (active).
`CC1=C(c2ccc(C)c(C)c2)S(=O)(=O)N=C1N1CCC(C(=O)NCCc2ccc(Cl)cc2)CC1`: the “activity change, negative = inhibition” value is 27.4% (inactive).
Turning to `Nc1c(C(=O)Nc2ccccc2Br)sc2nc(-c3cccs3)ccc12`, the “activity change, negative = inhibition” value is -42.2% (inactive).
Consider `CS(=O)(=O)n1nc(-c2ccc(Cl)cc2)nc1SCc1ccccc1`, for which the Potency was 5.04 µM (active).
Turning to `CCc1ccc2oc(C(=O)Nc3nonc3CC)c(C)c2c1`, the Potency was 7.11 µM (active).
Regarding `Cc1ccccc1Nc1nc(N)nc(CN(C)c2ccccc2)n1`, the Potency was 11.3 µM (active).
Regarding `CSc1nsc(SCC(=O)Nc2ccc(F)cc2F)n1`, the Potency was 7.98 µM (active).
`COc1ccc(CNc2n[nH]c(-c3ccco3)n2)cc1OC`: the “activity change, negative = inhibition” value was -2.25% (inactive).
Regarding `Cc1cc(C)cc(NC(=O)CSc2nnc(-c3ccccc3C)o2)c1`, the Potency is 5.65 µM (active).
